# Records with an inconclusive call do not appear. Calls of active or inactive are those of the source.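 How the source made its calls, unless noted: active means GFP signal above the screen-wide mean plus 3 SD, that is over about 124.5% of the solvent control; inconclusive means no reading because the compound's own fluorescence disturbed strain identification; inactive means the rest.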
# Test: modulators of AGP1-GFP expression in yeast TOR pathway, primary screen, cell-based, multiplex flow cytometry, S. cerevisiae (AID 1887);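 further: AGP1-GFP fusion strain of S. cerevisiae within a five-strain barcoded multiplex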
# Settings: 3 h, at 10 µM, stronger effect = higher value
row,SMILES,"GFP response, % of DMSO"
1,Cc1ccc2[nH]c3c(c2c1)CN(C)CC3,100% (inactive)
2,COc1ccc2[nH]c3c(c2c1)CCn1c-3nc2ccccc2c1=O,101% (inactive)
3,CC(=O)O[C@H]1CSC[C@H]1NC(=O)c1ccccc1,101% (inactive)
4,CC(=O)Oc1ccc2occ(/C=N/c3cc(=O)[nH]c(=S)[nH]3)c(=O)c2c1,98.5% (inactive)
5,O=C(O)CCSc1nc2ccccc2s1,95.8% (inactive)
6,CCOc1ccc(C(=O)/C=C/c2cc(OC)c(OC)c(OC)c2)cc1,89.4% (inactive)
7,COC(=O)c1cc(OC)c(OC)c(OC)c1[N+](=O)[O-],105% (inactive)
8,COC(=O)c1[nH]c2ccccc2c1NC(=O)CN1CCN(C/C=C/c2ccccc2)CC1,96.1% (inactive)
9,Cc1ncc([N+](=O)[O-])n1CC(C)O (configuration not stated),97.3% (inactive)
10,Clc1ccccc1CN1CCc2sccc2C1,119% (inactive)
11,CC[C@]1(O)C[C@@H]2CN(CCc3c([nH]c4ccccc34)[C@@](C(=O)OC)(c3cc4c(cc3OC)N(C)[C@H]3[C@@](O)(C(=O)OC)[C@H](OC(C)=O)[C@]5(CC)C=CCN6CC[C@]43[C@@H]65)C2)C1,99% (inactive)
12,O=C(CCCN1CC=C(n2c(=O)[nH]c3ccccc32)CC1)c1ccc(F)cc1,97.2% (inactive)
13,CCOc1cccc(N2C(=O)CC(N(CCc3ccc(OC)c(OC)c3)C(=O)CC)C2=O)c1 (configuration not stated),100% (inactive)
14,COC(=O)C1=C(C)NC(C)=C(C(=O)OC)C1c1ccccc1[N+](=O)[O-],94.6% (inactive)
15,CC(COc1ccccc1)NC(C)C(O)c1ccc(O)cc1 (configuration not stated),108% (inactive)
16,COc1ccc2oc(=O)c(-c3nc(C)cs3)cc2c1,88.2% (inactive)
17,CC(=O)Oc1cc(C(C)C)c(OCCN(C)C)cc1C,99.9% (inactive)
18,O=C(NNC(=O)c1cccs1)c1ccco1,111% (inactive)
19,CC(C)Oc1ccc(C(CC(=O)O)c2ccc(F)cc2)cc1 (configuration not stated),90.4% (inactive)
20,Cc1ccccc1-c1coc2cc(O)ccc2c1=O,97.3% (inactive)

row,SMILES,"GFP response, % of DMSO"
1,CCN(CC)CCOC(=O)C1(C2CCCCC2)CCCCC1,108% (inactive)
2,NC(=O)OCC(COC(N)=O)c1ccccc1,103% (inactive)
3,CC(C)[N+]1(C)[C@@H]2CC[C@H]1CC(OC(=O)C(CO)c1ccccc1)C2 (some centres not stated),104% (inactive)
4,Cc1ccccc1OCCSc1nc2ncnc(N)c2[nH]1,103% (inactive)
5,CC(=O)NCCCCCCNC(C)=O,106% (inactive)
6,CCN(Cc1ccncc1)Cc1nc(Cc2ccccc2Cl)no1,94.2% (inactive)
7,CCOC(=O)NN1C(=O)c2ccccc2NC1c1ccc(OC)c(OC)c1 (configuration not stated),99.6% (inactive)
8,COc1ccc2c(c1)c(CC(=O)O)c(C)n2C(=O)c1ccc(Cl)cc1,92.5% (inactive)
9,CC1=CC2(O)OCCN(CCO)C2=CC1=O (configuration not stated),97.9% (inactive)
10,Cc1ccccc1C(OCCN(C)C)c1ccccc1 (configuration not stated),94.6% (inactive)
11,COC1(C)CC2C(CC1OC(=O)c1cc([N+](=O)[O-])cc([N+](=O)[O-])c1)C2(C)C (configuration not stated),74.2% (inactive)
12,O=C1OC(c2ccc(O)cc2)(c2ccc(O)cc2)c2ccccc21,100% (inactive)
13,Cn1c(=O)c2c(ncn2CC(O)CO)n(C)c1=O (configuration not stated),99.4% (inactive)
14,Cc1cnc(C(=O)N2CCCC(C(=O)c3ccc(Cl)cc3C)C2)cn1 (configuration not stated),101% (inactive)
15,CN(C)C(=O)C12CCC(C)(c3nc4ccccc4nc31)C2(C)C (configuration not stated),99.3% (inactive)
16,CCOC(=O)c1ccc(N2C(=O)C(CC(N)=O)N(CCc3ccc(OC)c(OC)c3)C2=S)cc1 (configuration not stated),88.8% (inactive)
17,Cc1cnc(C(=O)NCCc2ccc(S(=O)(=O)NC(=O)NC3CCCCC3)cc2)cn1,92.2% (inactive)
18,COc1cccc2c1C(=O)O/C2=C/c1ccc2c(c1)OCO2,83.8% (inactive)
19,COc1ccc(C2N3CC4(C)CN2CC(C)(C3)C4)cc1OC (configuration not stated),107% (inactive)

# Test: inhibitors of CD8+ T cell-vesicle binding, pilot screen, LFA-1/ICAM-1 modulator project, MLPCN validation set, flow cytometry (AID 2523;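 active means response below a set limit, under 55% cells CD8-positive and vesicle-bound, and CD8 cells' 90th-percentile brightness under 279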;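 on vesicle binding response: mean PE anti-B7-1 fluorescence of CD8+ cells relative to row control; 100% = QL9-loaded vesicles with DMSO vehicle in the same plate row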)
# Settings: 2C mouse CD8+ T cells, at 7 µM, stronger effect = lower value; double positive events: measured here: CD8+/vesicle+ event percentage
SMILES,vesicle binding response,double positive events [%]
Cc1ccc2[nH]c3c(c2c1)CN(C)CC3,188% (inactive),63.4
COc1ccc2[nH]c3c(c2c1)CCn1c-3nc2ccccc2c1=O,168% (inactive),48.2
CC(=O)O[C@H]1CSC[C@H]1NC(=O)c1ccccc1,233% (inactive),60.9
CC(=O)Oc1ccc2occ(/C=N/c3cc(=O)[nH]c(=S)[nH]3)c(=O)c2c1,181% (inactive),66.1
O=C(O)CCSc1nc2ccccc2s1,183% (inactive),49.5
CCOc1ccc(C(=O)/C=C/c2cc(OC)c(OC)c(OC)c2)cc1,209% (inactive),54.7
COC(=O)c1cc(OC)c(OC)c(OC)c1[N+](=O)[O-],186% (inactive),58.1
COC(=O)c1[nH]c2ccccc2c1NC(=O)CN1CCN(C/C=C/c2ccccc2)CC1,154% (inactive),55.6
Cc1ncc([N+](=O)[O-])n1CC(C)O (configuration not stated),149% (inactive),52.2
Clc1ccccc1CN1CCc2sccc2C1,233% (inactive),64.6
CC[C@]1(O)C[C@@H]2CN(CCc3c([nH]c4ccccc34)[C@@](C(=O)OC)(c3cc4c(cc3OC)N(C)[C@H]3[C@@](O)(C(=O)OC)[C@H](OC(C)=O)[C@]5(CC)C=CCN6CC[C@]43[C@@H]65)C2)C1,153% (inactive),55.4
O=C(CCCN1CC=C(n2c(=O)[nH]c3ccccc32)CC1)c1ccc(F)cc1,237% (inactive),63
CCOc1cccc(N2C(=O)CC(N(CCc3ccc(OC)c(OC)c3)C(=O)CC)C2=O)c1 (configuration not stated),184% (inactive),59.7
COC(=O)C1=C(C)NC(C)=C(C(=O)OC)C1c1ccccc1[N+](=O)[O-],186% (inactive),53.9
CC(COc1ccccc1)NC(C)C(O)c1ccc(O)cc1 (configuration not stated),203% (inactive),55.7
COc1ccc2oc(=O)c(-c3nc(C)cs3)cc2c1,204% (inactive),54.8
CC(=O)Oc1cc(C(C)C)c(OCCN(C)C)cc1C,152% (inactive),52.8
O=C(NNC(=O)c1cccs1)c1ccco1,159% (inactive),56.8
CC(C)Oc1ccc(C(CC(=O)O)c2ccc(F)cc2)cc1 (configuration not stated),164% (inactive),62.7
Cc1ccccc1-c1coc2cc(O)ccc2c1=O,187% (inactive),60.2

SMILES,vesicle binding response,double positive events [%]
CCN(CC)CCOC(=O)C1(C2CCCCC2)CCCCC1,162% (inactive),50.5
NC(=O)OCC(COC(N)=O)c1ccccc1,160% (inactive),58.1
CC(C)[N+]1(C)[C@@H]2CC[C@H]1CC(OC(=O)C(CO)c1ccccc1)C2 (some centres not stated),158% (inactive),53.4
Cc1ccccc1OCCSc1nc2ncnc(N)c2[nH]1,163% (inactive),51.9
CC(=O)NCCCCCCNC(C)=O,198% (inactive),55.5
CCN(Cc1ccncc1)Cc1nc(Cc2ccccc2Cl)no1,164% (inactive),53.4
CCOC(=O)NN1C(=O)c2ccccc2NC1c1ccc(OC)c(OC)c1 (configuration not stated),121% (inactive),64.4
COc1ccc2c(c1)c(CC(=O)O)c(C)n2C(=O)c1ccc(Cl)cc1,173% (inactive),50
CC1=CC2(O)OCCN(CCO)C2=CC1=O (configuration not stated),162% (inactive),56.9
Cc1ccccc1C(OCCN(C)C)c1ccccc1 (configuration not stated),111% (inactive),51.2
COC1(C)CC2C(CC1OC(=O)c1cc([N+](=O)[O-])cc([N+](=O)[O-])c1)C2(C)C (configuration not stated),222% (inactive),52.4
O=C1OC(c2ccc(O)cc2)(c2ccc(O)cc2)c2ccccc21,180% (inactive),62.5
Cn1c(=O)c2c(ncn2CC(O)CO)n(C)c1=O (configuration not stated),114% (inactive),53.8
Cc1cnc(C(=O)N2CCCC(C(=O)c3ccc(Cl)cc3C)C2)cn1 (configuration not stated),175% (inactive),50
CN(C)C(=O)C12CCC(C)(c3nc4ccccc4nc31)C2(C)C (configuration not stated),190% (inactive),62.9
CCOC(=O)c1ccc(N2C(=O)C(CC(N)=O)N(CCc3ccc(OC)c(OC)c3)C2=S)cc1 (configuration not stated),153% (inactive),46.3
Cc1cnc(C(=O)NCCc2ccc(S(=O)(=O)NC(=O)NC3CCCCC3)cc2)cn1,230% (inactive),65
COc1cccc2c1C(=O)O/C2=C/c1ccc2c(c1)OCO2,177% (inactive),64.2
COc1ccc(C2N3CC4(C)CN2CC(C)(C3)C4)cc1OC (configuration not stated),177% (inactive),52.7
